Results on 30 compounds are retold here after PubChem BioAssay (NCI).

Compounds without any hit were thinned out: in the full panel of roughly 83,000, 20% have a hit.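 The endpoint reported here, percent growth, reads 100 for growth as untreated, 0 for no net growth and -100 for all cells dead.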 Values without a mark were called inactive. Active and inactive are the calls of the source. The calls were made as follows: active = growth percent below 10; inactive = the rest.

Common to all, as to experiment: NCI-60 one-dose screen, 48 h (100 = growth as untreated, 0 = no growth, -100 = all killed)
Holding throughout (details): 10 µM unless noted

Assay [1] concerns DU-145 prostate.
The test system of assay [2] is K-562 leukemia.
Assay [3] relates to MALME-3M melanoma.
The subject of assay [4] is MDA-MB-231 breast.
For assay [5], the system named is RXF 393 renal.
Assay [6] deals with SF-268 CNS.
Assay [7] relates to SF-295 CNS.
Assay [8] has as its system SF-539 CNS.
Assay [9] concerns M14 melanoma.

`C=C1C(=O)O[C@H]2[C@H]1CC/C(Cn1cc(-c3ccsc3)nn1)=C\CC[C@@]1(C)O[C@@H]21`: the growth is -83.5% (active) in [1]; -16.2% (active) in assay [2]; -66.4% (active) in assay [3]; -58% (active) in [4]; -56.7% (active) in assay [5]; -25.8% (active) in [6]. For the same compound, the growth in assay [7] was 53.9%; in assay [8] it was -72.1% (active); in assay [9] it was -56.7% (active).
For the compound `COc1ccc2c(c1)C(C)Cc1c(N(C)C)ncnc1N2C` (stereo not given), the growth in assay [1] is 53.5%; in assay [2] it was 15.1%; in assay [3], 56.4%; in [4], 54.3%; in assay [5] it was 49%; in assay [6] it was 46.1%. Besides, the results for the growth in [7], in assay [8] and in [9] were 9.16% (active), 6.17% (active) and 25.5%, respectively.
As for `O=C(OCCCCOC(=O)n1cnc2ccccc21)n1cnc2ccccc21`, the growth in [1] is 105%; in assay [2], 101%; in assay [3], 101%; in [4], 94.7%; in assay [5] it was 107%; in assay [6], 98.8%. The growth in assay [7] was 98.3%; in [8], 102%; in assay [9], 102%.
Regarding `O=S(=O)(NCCCNc1cc(-c2cn(-c3ccccc3)nc2-c2cccc(O)c2)ccn1)c1ccc(Br)cc1`, the growth in assay [1] is 31.3%; in [2] it was -21.3% (active); in assay [3], -27.3% (active); in assay [4] it was -20.7% (active); in assay [5], 2.04% (active); in assay [6], 17.9%. The values for the growth in assay [7], in assay [8] and in assay [9] were -55.2% (active), 18.9% and 0.533% (active), respectively.
Consider `O=c1cc(C2NCCc3c2[nH]c2ccccc32)c2c(ccc3ccccc32)o1` (stereo not given), for which the growth in assay [1] is 59.6%; in assay [2], 52.9%; in assay [3] it was 60.1%; in assay [4] it was 80.7%; in assay [5], 44.2%; in [6], 85.9%. The growth in assay [7] is 81.8%; in [8], 79.4%; in assay [9], 65.2%.
Take `CC(C)N(Cc1ccc(CN(C(=O)CCl)C(C)C)cc1)C(=O)CCl`: the growth in assay [1] was 12%; in assay [2] it was 14%; in [3], -63.2% (active); in assay [4] it was -2.71% (active); in assay [5], 45.6%; in [6] it was -50.7% (active). Also, the growth in assay [7] is 28.2%; in assay [8] it was -84% (active); in [9], 1.15% (active).
Take `O=C(Cc1n[nH]c(=O)c2ccccc12)OCc1c(Cl)cccc1Cl`: the growth in assay [1] is 130%; in assay [2] it was 46.4%; in [3], 100%; in assay [4], 72.9%; in [5], 52.5%; in assay [6], 60.9%. Further, the results for the growth in assay [7], in assay [8] and in assay [9] were 55.1%, 94.9% and 97.4%, respectively.
For the compound `O=S(=O)(NCCCNc1cc(-c2cn(-c3ccccc3)nc2-c2cccc(O)c2)ccn1)c1ccc(Cl)cc1`, the growth was 39.9% in [1]; -8.45% (active) in [2]; -19.3% (active) in assay [3]; -17.3% (active) in assay [4]; 14.9% in assay [5]; 30.6% in [6]. Besides, the results for the growth in assay [7], in assay [8] and in assay [9] were -47.9% (active), 21.6% and 8.6% (active), respectively.
`COc1cc(C2CC(c3c(C)[n+]([O-])c4ccccc4[n+]3[O-])=NN2)cc(OC)c1OC` (stereo not given): the growth is 112% in assay [1]; 106% in assay [2]; 112% in assay [3]; 104% in assay [4]; -20.2% (active) in assay [5]; 112% in assay [6]. Also, the growth in [7] was 103%; in assay [8], 124%; in assay [9], 101%.
On to `Nc1cc2c(cc1N)-c1cc(N)c(N)cc1C2`, for which the growth in assay [1] was 118%; in assay [2], 107%; in [3], 102%; in assay [4], 83.8%; in assay [5], 107%; in [6], 91.4%. Also, the growth is 113% in [7], 103% in [8] and 101% in [9].
In the case of `COc1cc(-c2csc(NC(=O)Nc3ccc(Cl)cc3Cl)n2)cc(OC)c1OC`, the growth in assay [1] was 46.6%; in assay [2], 15.8%; in [3], 45%; in assay [4], 54.7%; in assay [5], 49.9%; in [6] it was 33.6%. The growth in assay [7] is 19.2%; in assay [8], 29.4%; in assay [9], 34.9%.
With `CC(CCc1ccccc1)NC(=O)c1n[nH]c(=O)c2ccccc12` (stereo not given), the growth in assay [1] is 110%; in assay [2], 77.3%; in [3] it was 116%; in assay [4], 101%; in [5], 144%; in assay [6] it was 112%. Moreover, the results for the growth in [7], in assay [8] and in assay [9] were 107%, 98.6% and 104%, respectively.
For the compound `CCOC(=O)CC/C(C)=N\Nc1ccc([N+](=O)[O-])cc1`, the growth in assay [1] is 88.6%; in assay [2] it was 6.98% (active); in [3] it was 104%; in assay [4] it was 80.8%; in assay [5] it was 97.5%; in [6] it was 73.5%. Further, the growth in assay [7] is 60%; in [8] it was 69.8%; in assay [9], 29.3%.
Turning to `O=C1C2=C(C(=O)c3c(O)ccc(O)c31)N(c1cccnc1)Cc1ccccc1O2`, the growth in assay [1] is -96.6% (active); in assay [2], -9.44% (active); in assay [3], -80.5% (active); in [4], -68.9% (active); in assay [5] it was -78.8% (active); in [6] it was 1.4% (active). Moreover, the figures for the growth in assay [7], in assay [8] and in assay [9] were 37.9%, -56.1% (active) and -78% (active), respectively.
Turning to `Cc1cc(C)c2c(=O)[nH]c(SCC(=O)Nc3cccc(S(=O)(=O)N(C)C)c3)nc2n1`, the growth is 101% in [1]; 94.1% in assay [2]; 95.8% in [3]; 87.6% in assay [4]; 58.4% in assay [5]; 114% in [6]. For the same compound, the growth in assay [7] is 139%; in assay [8] it was 97.3%; in assay [9], 100%.
With `Nc1cccc2c1CN(C1CCC(=O)NC1=O)C2=O` (stereo not given), the growth was 107% in assay [1]; 132% in [2]; 119% in assay [3]; 107% in assay [4]; -17.4% (active) in [5]; 102% in assay [6]. For the same compound, the growth in [7] was 116%; in [8], 94.7%; in assay [9] it was 101%.
`Cc1ccc2nc(SCn3nnc4ccccc4c3=O)[nH]c2c1`: the growth in assay [1] is 96.5%; in assay [2], 74.4%; in [3] it was 323%; in assay [4] it was 97.9%; in assay [5], 117%; in [6], 111%. In addition, the growth in [7] is 109%; in assay [8], 86.4%; in assay [9], 102%.
Turning to `O=[N+]([O-])c1cccc(-c2cc(-c3cc(Br)ccc3O)[nH]n2)c1`, the growth was 35.1% in assay [1]; 12.4% in assay [2]; 5.27% (active) in [3]; 27% in assay [4]; 58.1% in assay [5]; 23.6% in [6]. Besides, the figures for the growth in [7], in [8] and in assay [9] were 40.4%, 34% and 35.6%, respectively.
As to `COC(=O)CCCCCCN=Cc1c(O)c(O)c(C(C)C)c2cc(C)c(-c3c(C)cc4c(C(C)C)c(O)c(O)c(C=NCCCCCCC(=O)OC)c4c3O)c(O)c12`, the growth in assay [1] is 30.6%; in assay [2], 10.5%; in [3] it was 68.5%; in assay [4], 11.9%; in assay [5], 36.2%; in [6] it was 32.8%. Besides, the growth was 7.26% (active) in assay [7], 15.2% in assay [8] and 27% in [9].
As to `CCCCOc1nc2c(C)cccc2cc1C1CNC(=O)c2ccccc2N1` (stereo not given), the growth is 86% in assay [1]; 19% in [2]; 86.1% in [3]; 65.3% in assay [4]; 78.3% in [5]; 66.9% in [6]. Moreover, the growth in [7] was 52.5%; in assay [8], 68.3%; in [9], 54.7%.
Turning to `CC(Br)C(Br)c1cc2c(cc1Br)OCO2` (stereo not given), the growth in [1] was 108%; in assay [2], 112%; in assay [3], 100%; in assay [4], 110%; in assay [5] it was 104%; in assay [6], 99.6%. In addition, the growth in assay [7] is 98.5%; in assay [8] it was 91.1%; in [9], 94.3%.
Turning to `O=C(O)C(=Cc1c2ccccc2cc2ccccc12)C(=O)O`, the growth in assay [1] is 118%; in [2] it was 100%; in assay [3], 97.9%; in [4], 103%; in assay [5] it was 115%; in assay [6] it was 108%. Further, the results for the growth in [7], in assay [8] and in assay [9] were 100%, 97.3% and 100%, respectively.
As to `Cc1ccc2nc(-c3c(CCCO)noc3N)[nH]c(=O)c2c1`, the growth in [1] was 117%; in assay [2], 68%; in [3], 96.6%; in assay [4], 105%; in assay [5], 153%; in [6], 111%. For the same compound, the growth is 99.6% in assay [7], 97.3% in assay [8] and 107% in assay [9].
As for `C=CCc1cc(Cl)cc2c(OC(C)=O)c(C(C)=O)c(-c3ccccc3)nc12`, the growth was 112% in [1]; 109% in assay [2]; 104% in assay [3]; 90.7% in assay [4]; 130% in [5]; 109% in assay [6]. The values for the growth in assay [7], in [8] and in assay [9] were 114%, 110% and 104%, respectively.
For the compound `NC(N)=NC(N)=Nc1ccccc1-c1ccccc1`, the growth is 114% in [1]; 104% in [2]; 110% in [3]; 116% in [4]; 112% in [5]; 113% in [6]. The results for the growth in [7], in assay [8] and in assay [9] were 113%, 110% and 108%, respectively.
With `CN(C)CCCNC(=O)C(c1ccccc1)c1ccccc1`, the growth is 115% in [1]; 95.2% in assay [2]; 104% in assay [3]; 102% in [4]; 116% in assay [5]; 107% in assay [6]. The growth is 102% in assay [7], 99.4% in [8] and 101% in [9].
Regarding `O=C1OC(c2ccccc2)=N/C1=C\c1ccc([N+](=O)[O-])cc1`, the growth is 109% in assay [1]; 112% in [2]; 89% in [3]; 94.1% in [4]; 101% in [5]; 101% in assay [6]. Besides, the values for the growth in assay [7], in assay [8] and in [9] were 103%, 99.2% and 95.4%, respectively.
Regarding `NC(=O)c1cccc(N2Cc3ccccc3OC3=C2C(=O)c2c(O)ccc(O)c2C3=O)c1`, the growth is -96.4% (active) in assay [1]; -19.8% (active) in [2]; -82% (active) in [3]; -81.9% (active) in [4]; -73.1% (active) in [5]; -11.4% (active) in assay [6]. Besides, the growth in [7] is 45.4%; in assay [8], -49.3% (active); in [9] it was -81% (active).
For `C=C1C(=O)O[C@H]2[C@H]1CC/C(COC(=O)NCCc1ccc(OC)cc1)=C\CC[C@@]1(C)O[C@@H]21`, the growth in assay [1] was -12.2% (active); in assay [2], 2.33% (active); in assay [3], -8.71% (active); in assay [4], 1.63% (active); in [5] it was -30.6% (active); in assay [6], 45.9%. The growth in assay [7] was 80.3%; in assay [8], 26.6%; in [9], 25.1%.
Consider `COc1cc(C(=O)CCCl)ccc1O`, for which the growth in [1] was 107%; in assay [2], 97.4%; in [3], 88.7%; in assay [4], 94.3%; in assay [5] it was 98.2%; in assay [6], 96.1%. In addition, the growth in assay [7] is 100%; in assay [8], 94.7%; in [9] it was 111%.
